According to PubChem BioAssay AID1645860 (Buhrlage Lab, Dana-Farber Cancer Institute and Novartis …, 2021):
The campaign covered roughly 47,000 compounds. About 2,500 (5.3%) were called active. What follows is part of a selection rich in actives, with near analogues and random picks from the rest. Unmarked numbers belong to inactive results. No stated cut-off is given here; in the data, active means inhibition above about 30%; inactive means the rest.

Molecular target: Ubiquitin carboxyl-terminal hydrolase 30 (Homo sapiens) (UniProt Q70CQ3)
Assay: inhibitors of human USP30 deubiquitinase (AID 1645860)
Conditions: purified USP30, Ub-rhodamine cleavage fluorescence; at 25 µM; hits give high values

Ubiquitin carboxyl-terminal hydrolase 30 (Homo sapiens), sequence (Q70CQ3 whole entry, looked up): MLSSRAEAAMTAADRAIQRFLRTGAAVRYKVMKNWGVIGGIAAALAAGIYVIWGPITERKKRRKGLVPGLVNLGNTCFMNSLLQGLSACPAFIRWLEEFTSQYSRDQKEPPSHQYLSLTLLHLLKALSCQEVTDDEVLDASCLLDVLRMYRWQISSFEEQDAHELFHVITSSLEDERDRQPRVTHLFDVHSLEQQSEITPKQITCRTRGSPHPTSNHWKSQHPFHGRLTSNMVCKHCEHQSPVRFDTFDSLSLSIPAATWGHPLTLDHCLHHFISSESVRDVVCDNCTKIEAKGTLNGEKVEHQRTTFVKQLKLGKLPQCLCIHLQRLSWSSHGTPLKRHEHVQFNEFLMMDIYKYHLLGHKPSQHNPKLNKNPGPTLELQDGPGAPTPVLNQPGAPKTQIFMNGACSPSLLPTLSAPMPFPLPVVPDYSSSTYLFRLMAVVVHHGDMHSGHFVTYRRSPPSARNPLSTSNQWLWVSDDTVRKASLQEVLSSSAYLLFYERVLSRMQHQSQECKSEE

SMILES | inhibition
O=C1NCCCC12CCN(Cc1cnc3ccccc3n1)CC2 | 10.3%
COc1ccc(-c2noc(C3(c4ccccc4)CCOCC3)n2)cc1 | 32.8% (active)
CCCCCCSc1ncnc2c1sc1nc(-c3ccccc3)c3c(c12)CC(C)(C)OC3 | -3.25%
COc1cccc(C2C(C(=O)Nc3ccccc3C)=C(C)Nc3ncnn32)c1OCc1ccccc1 (stereo unspecified) | -8.1%
Cc1ccc(-c2nc(C(=O)N3CCN(c4ccccn4)CC3)cs2)n1C | -26.2%
O=S(=O)(Nc1cccc(O)c1)c1ccc2oc3ccc(S(=O)(=O)Nc4cccc(O)c4)cc3c2c1 | 42.9% (active)
Cc1cc(C)n(-c2ccc(C(=O)NCC(c3ccccc3)c3c[nH]c4ccccc34)cc2)n1 (stereo unspecified) | -19.5%
COc1ccc(NC(=O)c2sc(N3CCOCC3)nc2-c2ccccc2)c(OC)c1 | 48.1% (active)
COc1cc(OC)cc(C(=O)Nc2cccc(CCc3nc4ccc(C)cc4[nH]3)c2)c1 | 26%
Cc1nn(-c2ccc(F)cc2)c2c1C(C(=O)c1cc3ccccc3o1)CC(=O)N2 (stereo unspecified) | -18.2%
Cn1c(SCc2ccc(Cl)cc2)nnc1-c1ccc2c(c1)OCCO2 | 30.4% (active)
O=c1c2cnc(N3CCOCC3)nc2ccn1CCc1ccccc1 | 12.9%
CCc1cnc(N2CC[C@@H]3CN(CCC(C)C)S(=O)(=O)[C@@H]3CC2)nc1 | 27.9%
COc1ccc2ncc(S(=O)(=O)c3ccccc3)c(N3CCOCC3)c2c1 | -25.7%
Cc1ccc(Cc2nc(CC(=O)Nc3ccc(F)cc3F)n[nH]2)cc1 | -1.22%
CCn1nnc2c1C(COC)CN(C(=O)CC1=CCCCC1)C2 (stereo unspecified) | -64.1%
CC(C)CN1[C@H]2CCN(C(=O)c3ccccc3)CC[C@@H]2Oc2ccccc2S1(=O)=O | 16.5%
COc1cn(CC(=O)Nc2cccc(C)c2)c(CSc2ccc(C)cc2)cc1=O | -0.0406%
CC(C)(C)OC(=O)N1CCC2(CC1)NC(=O)C1(CCCCC1)N2 | 16.4%
Cc1c(-c2nn3c(-c4ccco4)nnc3s2)cccc1[N+](=O)[O-] | -45.6%
Cc1ccc(N(C)C(=O)CCn2cnc3ccccc3c2=O)cc1 | -5.01%
O=C(Cn1c(=O)n(Cc2ccc3c(c2)OCO3)c(=O)c2ccccc21)NCc1ccco1 | 33% (active)
O=C(Oc1cccc([N+](=O)[O-])c1)C(c1ccccc1)c1ccccc1 | 25%

SMILES | inhibition
O=C(c1cccnc1)N1CCN(c2cc(-c3ccccc3)[nH]n2)CC1 | 12.7%
O=C(Nc1ccccc1F)C1CCCN(c2nnc3ccccn23)C1 (stereo unspecified) | 8.96%
COc1ccccc1-n1ccnc(NC(=O)c2cccc(F)c2)c1=O | 11%
CC1CCCN(C(=O)c2cc(S(=O)(=O)N3CCCCC3)ccc2Cl)C1 (stereo unspecified) | 8.5%
Nn1c(SCC(=O)Nc2ccccc2F)nnc1-c1n[nH]c2c1CCC2 | -0.125%
O=c1c2cnc(N3CCCCC3)nc2ccn1Cc1cccnc1 | 1.8%
Cc1ccc(N2CCn3c(nc4ccccc43)C2)cc1NS(C)(=O)=O | -304%
O=C1CN(C(=O)c2cccc3ccccc23)C(c2ccc(F)cc2)c2cc(Br)ccc2N1 (stereo unspecified) | 16%
CC(NC(=O)c1nc2n(n1)-c1ccccc1S(=O)(=O)N2)c1cc2ccccc2o1 (stereo unspecified) | 0.0682%
Cc1noc(C)c1CSc1ccccc1C(=O)N(C)Cc1ccc2c(c1)OCO2 | 25.1%
CNC(=O)Nc1ccc(C2(C(=O)NC3CCCC3)CCC2)cc1 | -19.9%
COc1ccc(NC(=O)Cc2noc(-c3cccc(OC)c3)n2)cc1 | -26.6%
Cn1cc(-c2nc(C(=O)Nc3ccc(F)cc3)cs2)c2cccnc21 | 62.1% (active)
COc1ccccc1CCNC(=O)c1cccc(N2C(=O)C(C)(C)CS2(=O)=O)c1 | -7.58%
O=C(CSc1nnc(-c2ccc3c(c2)OCO3)n1-c1ccccc1)OCC(=O)c1ccccc1 | 69.9% (active)
O=C(Cn1cnc2c(sc3ccccc32)c1=O)Nc1ccc2c(c1)OCCO2 | -498%
Cc1cc(C(=O)CSc2nnc(-c3ccc(F)cc3)n2C)c(C)n1C | -35%
Cc1cnc(NC(=O)Cn2cnc3c2c(=O)n(C)c(=O)n3C)s1 | 30.8% (active)
CC(=O)Nc1ccc(C(=O)NCCn2c(C)nc3ccccc32)cc1 | 27.4%
CC(=O)N1C[C@H]2C3(CCN(C(=O)c4cc(C)on4)CC3)CC[C@@]2(C(=O)N(C)C)C1 | 0.149%
COc1cc(Cl)c(NC(=O)c2cc(-c3ccccn3)n[nH]2)c(OC)c1 | 31.5% (active)
CCOc1ncccc1C(=O)OCC(=O)c1ccc2c(c1)-c1ccccc1C2 | -153%
O=C(OCC(=O)N1CCc2ccccc21)c1cccc([N+](=O)[O-])c1 | -2.1%

SMILES | inhibition
O=C(c1cnc2sc3c(n2c1=O)CCC3)N1CCCCC1 | -37.1%
O=C(COC(=O)c1ccc2[nH]c3c(c2c1)CCCC3)Nc1ccc(N2CCOCC2)cc1 | -55.7%
O=C(Cc1nc(-c2ccccn2)n[nH]1)NC1CCCCCC1 | -21.9%
O=C(N[C@@H]1C[C@@H](Oc2cccc(F)c2)[C@H](O)[C@H]1N1CCCC1)C1CCOCC1 | -0.94%
CCCCN(c1ccccc1)S(=O)(=O)c1cccc(C(=O)OCC(=O)NCc2ccc3c(c2)OCO3)c1 | 47.1% (active)
O=C(NC1CCCC1)c1csc(C(=O)N2CCCC2)n1 | 3.97%
Cc1cc(C)c(S(=O)(=O)Nc2ccc(Cn3cncn3)cc2)cc1C | -29.3%
Cc1cccc(NC(=O)c2csc(-c3cn(C)c4ncccc34)n2)c1 | -7.75%
Cc1ccc(Nc2nc(C(=O)NCCN3CCCCC3C)cc3occc23)cc1Cl (stereo unspecified) | -102%
COc1ccc(C2=NC3(CCN(Cc4cccc(F)c4)CC3)NC2=O)cc1 | -23.4%
O=C(CN(c1ccc(Cl)cc1Cl)S(=O)(=O)c1ccccc1)NCc1ccncc1 | 2.13%
CC(C)(C)n1nc(C2CC2)c(Br)c1NC(=O)c1ccccc1F | 35.5% (active)
CC(C)Cc1nc2sc3c(N(CCO)Cc4ccccc4)ncnc3c2c2c1COC(C)(C)C2 | 34.9% (active)
Cc1ccc(S(=O)(=O)N(CC(=O)NC(C)c2ccccc2)Cc2ccccc2F)cc1 (stereo unspecified) | 32.6% (active)
Cc1noc(C)c1CC(=O)N1CCN(S(=O)(=O)c2ccc(C3CCCCC3)cc2)CC1 | 29.4%
CC(C)N(C(=O)CSc1nc2ccc([N+](=O)[O-])cc2s1)C(C)C | -147%
O=C(c1ccccc1Cl)N1CCc2c([nH]c3ccccc23)C1c1ccc2c(c1)OCO2 (stereo unspecified) | -14.6%
COc1cccc(NS(=O)(=O)c2ccc(-c3coc(C)n3)cc2)c1 | -18.4%
COc1ccccc1OCCC(=O)Nc1cccc(S(=O)(=O)N(C)C)c1 | 11.1%
Cc1nc(-c2cnccn2)n(CC(=O)Nc2ccc(F)cc2)c(=O)c1C | 2.83%
Cc1ccc(C)c(N2CCN(c3nc4ccc(Cl)cc4nc3-n3nc(C)cc3C)CC2)c1 | -8.16%
O=C(NC1CCCCC1)c1ccc2c(=O)nc3c(-c4ccccc4F)n[nH]n3c2c1 | -42.8%
Cc1cc(F)ccc1NC(=O)c1cc(C2CC2)n2nccc2n1 | -33.1%

SMILES | inhibition
COc1ccc(S(=O)(=O)N(C(=O)c2ccccc2)c2ccc3oc4c(c3c2)CCCC4)cc1 | -10.1%
CCc1nnc(-c2csc(S(=O)(=O)NC3CCCCCC3)c2)o1 | 16.4%
CC(C)c1ccc(C(=O)N2CCN(c3cnn4cnnc4c3)CC2)cc1 | -7.33%
CNc1nc2c(c(=O)n1C)CN(S(=O)(=O)c1ccccc1)CC2 | 11.5%
O=C1C(O)=C(c2ccc(O)c(O)c2)C(=O)C(O)=C1c1ccccc1 | 50.5% (active)
CN1CC(=O)N(C2CCCNC2)Cc2c(NC3CCc4ccccc43)ncnc21 (stereo unspecified) | 69.8% (active)
O=C(CCC(=O)N(c1ccccc1)c1ccccc1)Nc1ccccc1 | -16.4%
COc1ccc(-c2noc(-c3cccc(OCC(=O)NC(C)C)c3)n2)cc1 | -1.09%
Cc1cccc(NS(=O)(=O)c2ccc3nnc(C)n3c2)c1 | -4.01%
CC(C)(C)C(=O)Cn1c(=O)n(Cc2ccco2)c(=O)c2ccccc21 | 1.71%
COc1ccccc1NC(=O)c1cccc(S(=O)(=O)N2CCc3ccccc32)c1 | -7.37%
O=C(Nc1ccccc1F)NC1CCCN(c2cc(-c3ccncc3)[nH]n2)C1 (stereo unspecified) | 34.3% (active)
CC(=O)N1CCn2c(nnc2C2CCCN2)C1 (stereo unspecified) | 12.2%
COC(=O)COc1cccc2c(=O)n(CC(=O)N3CCc4ccccc43)ccc12 | 37% (active)
Cc1nc(-c2ccc(C(=O)NCc3ccc4c(c3)OCO4)cc2)cs1 | 46.2% (active)
COC(=O)c1ccccc1NC(=O)Cn1cc(S(=O)(=O)Cc2ccc(C)cc2)c2ccccc21 | -13.4%
CCCOc1ccc(C2Nc3ccccc3S(=O)(=O)N2Cc2ccccc2)cc1OCC (stereo unspecified) | 11%
COc1ccc2ncc(S(=O)(=O)c3ccccc3)c(N3CCN(c4cccc(C)c4C)CC3)c2c1 | -1.48%
CC(C)n1cnc2c1C(C(=O)N1CCN(C)CC1)N(Cc1ccccc1)CC2 (stereo unspecified) | 9.34%
CC(C)c1ccc(NC(=O)C[n+]2cc(-c3ccc(F)cc3)n3c2CCC3)cc1 | 41.8% (active)
CC(C)(C)CC(=O)N1CCN(c2ccc(N3CCCC3)nn2)CC1 | -15.1%
CCC(=O)N1CCc2cc(S(=O)(=O)NC(Cc3ccccc3)C(=O)Nc3ccccc3OC)ccc21 (stereo unspecified) | -0.729%
